Source: PubChem BioAssay
Hits are enriched below; roughly 3.8% of the tested compounds scored in any of these assays.
Mdm2-MdmX inh: inhibitors of human Mdm2-MdmX association, primary screen, cell-based, luminescence, split luciferase, SaOS-2, uHTS; Protein Mdm4 (Homo sapiens) + E3 ubiquitin-protein ligase Mdm2 (Homo sapiens), …; SaOS-2 split-luciferase Mdm2/MdmX complementation; inhibition, % at 8 µM; 3% of 330,000 active; AID 485346, 2010;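 active = inhibition of at least 50% at 8 µM in the primary screen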
Target sequence (O15151 whole entry, looked up): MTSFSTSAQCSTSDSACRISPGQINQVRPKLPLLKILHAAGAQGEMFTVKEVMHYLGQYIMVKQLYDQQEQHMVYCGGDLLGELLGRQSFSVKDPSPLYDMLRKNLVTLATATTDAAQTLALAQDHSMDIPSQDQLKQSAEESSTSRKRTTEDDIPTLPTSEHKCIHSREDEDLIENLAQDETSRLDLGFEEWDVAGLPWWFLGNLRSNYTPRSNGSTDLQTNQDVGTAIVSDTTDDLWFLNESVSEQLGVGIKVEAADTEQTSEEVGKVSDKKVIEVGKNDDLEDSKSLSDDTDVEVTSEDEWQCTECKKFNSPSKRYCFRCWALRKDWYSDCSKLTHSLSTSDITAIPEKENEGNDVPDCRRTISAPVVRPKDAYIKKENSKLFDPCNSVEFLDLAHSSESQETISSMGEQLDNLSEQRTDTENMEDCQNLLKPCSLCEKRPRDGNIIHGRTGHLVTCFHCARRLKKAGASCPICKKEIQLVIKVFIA
Target sequence (Q00987 whole entry, looked up): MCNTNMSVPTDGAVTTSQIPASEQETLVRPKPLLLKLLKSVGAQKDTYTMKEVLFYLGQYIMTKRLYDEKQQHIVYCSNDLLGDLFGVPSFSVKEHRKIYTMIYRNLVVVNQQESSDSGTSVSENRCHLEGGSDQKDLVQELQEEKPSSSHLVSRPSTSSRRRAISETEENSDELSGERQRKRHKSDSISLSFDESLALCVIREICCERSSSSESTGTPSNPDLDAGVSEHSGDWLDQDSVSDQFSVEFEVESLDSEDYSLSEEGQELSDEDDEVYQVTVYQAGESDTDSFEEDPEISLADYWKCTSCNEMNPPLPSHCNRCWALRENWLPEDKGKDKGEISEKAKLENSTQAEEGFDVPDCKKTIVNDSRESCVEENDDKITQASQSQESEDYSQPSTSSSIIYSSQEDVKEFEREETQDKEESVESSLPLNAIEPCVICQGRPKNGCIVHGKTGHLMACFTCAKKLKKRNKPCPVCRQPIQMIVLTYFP
Gli-Sufu block: Gli-Sufu pathway antagonists, primary screen, luciferase luminescence, Sufu-KO-LIGHT cells, uHTS; Sufu-KO-LIGHT fibroblasts, Gli luciferase reporter luminescence; inhibition, % at 5 µM; 0.74% of 340,000 active; AID 588413, 2011;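 active = inhibition above about 55%, limit read from the data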;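 note: 0% = DMSO-treated cells and 100% = wells with medium but no cells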
Jurkat NFkB inh: inhibitors of induced NF-kB luciferase reporter, primary screen, TCR NF-kB activation inhibitor project, cell-based, luminescence, uHTS | Jurkat, PMA/ionomycin-induced NF-kB luciferase reporter | inhibition, % at 4 µM | 0.53% of 330,000 active | AID 435003, 2010; in the data active = inhibition above about 50%
Shn3 3UTR inh: reduction of Shn3 3'UTR firefly luciferase signal, primary screen, Schnurri-3 inhibitor project, cell-based, Clone20 osteoblasts, set 2; Clone20 osteoblast Shn3 3'UTR firefly luciferase, 24 h; inhibition, % at 12.5 µM; 0.52% of 360,000 active;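 active = mean inhibition of at least 75% with every replicate also reaching 75%; inconclusive = mean inhibition at least 75% but some replicate below; inactive = mean inhibition below 75%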;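 note: 0% = median of neutral control wells and 100% = pilot-screen positive control compound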
697 NFkB inh: inhibitors of PMA/ionomycin-induced NF-kB reporter, 697 cells, primary screen, B-cell NF-kB inhibitor project, cell-based, luminescence, uHTS | 697 B-cell NF-kB luciferase reporter, 16 h | AID 435022, 2010 | 0.33% of 330,000 active | inhibition, % at 4 µM; in the data active = inhibition above about 35%
Gli-Sufu confirm: Gli-SUFU pathway antagonists, confirmation, single concentration, luciferase luminescence, Sufu-KO-LIGHT cells; shares compounds with Gli-Sufu block; Gli luciferase reporter; inhibition, % at 5 µM; 40% of 2,500 active; AID 602428, 2012;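 active = mean inhibition at 5 µM reaching about 45%, limit read from the data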;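 note: plate controls were DMSO-treated cells for no effect and wells lacking cells for full effect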
Gli cytotox: cytotoxicity in Sufu-KO-LIGHT cells, confirmation, cytotoxicity control for Gli-SUFU antagonist project, cell-based, ATP luminescence, single concentration. shares compounds with Gli-Sufu block. 32% of 2,500 active. AID 651994, 2013. cytotoxicity, % at 5 µM;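 active = mean cytotoxicity at 5 µM above about 25%, limit read from the data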;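 note: cells exposed to compound overnight for roughly 16 to 18 hours; plate controls were DMSO wells with cells for no effect and medium without cells for full effect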
Wnt3a counter: Wnt3a reporter signal inhibition, confirmation, counter-screen for Gli-SUFU antagonist project, Wnt-LIGHT cells, luminescence, single concentration; shares compounds with Gli-Sufu block; Wnt3a-driven luciferase reporter; inhibition, % at 6.25 µM; 20% of 2,500 active;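 active = mean inhibition above about 25%, limit read from the data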
* marks the source's active call; other numbers are inactive results; u = inconclusive; x = no result shown.

SMILES	Mdm2-MdmX inh	Gli-Sufu block	Jurkat NFkB inh	Shn3 3UTR inh	697 NFkB inh	Gli-Sufu confirm	Gli cytotox	Wnt3a counter
CCOc1ccc(C2=Nn3cnnc3SC2)cc1	2.4	99.1*	9.1	-13.4	3.7	14.2	20.1	27.3*
CC(C)=CCC/C(C)=C/CNC(=O)C[C@H]1C[C@H](C(=O)N2CCOCC2)[C@@]2(C)c3[nH]c4cc(CCC(=O)N(C)C)ccc4c3CCN2C1=O	35.4	58.0*	x	88.8*	-1.4	66.1*	19.0	-5.5
CN(C)C(=O)CCc1ccc2c3c([nH]c2c1)[C@]1(C)[C@@H](C(=O)N2CCCCC2)C[C@H](CC(=O)NC(C)(C)C)C(=O)N1CC3	13.3	2.0	x	6.1	-0.7	x	x	x
CN(CC(=O)Nc1ccccc1Cl)CC(=O)N1CCc2ccccc21	6.4	4.8	1.8	-37.3	18.6	x	x	x
CCOC(=O)CCC(NC(=O)c1ccc(Nc2nc3ccccc3nc2C(=O)OCC)cc1)C(=O)OCC (stereo not given)	x	-11.2	x	3.2	x	x	x	x
Cc1ccccc1CN1C(=O)/C(=C\c2ccc(C(=O)NCCN3CCOCC3)cc2)Sc2ccccc21	45.1	-6.3	1.8	15.8	-4.4	x	x	x
COc1ccc(Nc2c3ccccc3nc3ccccc23)cc1	25.9	54.9	14.8	68.0	-90.0	56.1*	31.4*	-37.5
CCCCN(CCCC)c1nc(OC)nc(-n2nnc(C(C)=O)c2C)n1	23.3	52.5	0.4	17.5	-45.6	23.4	27.2*	-30.8
Cc1cc(C)n2nc(SCC3COc4ccccc4O3)nc2n1 (stereo not given)	-31.3	99.1*	-26.7	-74.4	-47.6	-13.3	9.4	-81.6
CCC(=NC)C1=C(O)CC(c2ccccc2)CC1=O (stereo not given)	23.4	-24.1	-37.8	-44.2	-28.2	x	x	x
CCOc1ccc(NC2=CC(=O)C(=O)c3ccccc32)cc1	x	-5.1	x	11.9	x	x	x	x
CCCN(c1ccccc1F)S(=O)(=O)c1cc(-c2cc(C)no2)ccc1OC	28.5	17.7	-11.5	20.9	-42.6	x	x	x
CCC(Sc1ncccc1Nc1ccccn1)C(=O)O (stereo not given)	-10.7	2.0	5.9	-5.2	17.9	x	x	x
Cc1ccc(C)c(CN2C(=O)COc3ccc(C(=O)c4ccccc4C(=O)O)cc32)c1	20.8	52.8	-0.6	-13.2	-5.1	19.9	5.2	-7.0
O=C1C(Cc2cccc([N+](=O)[O-])c2)SC(=Nc2ccccc2)N1c1ccccc1 (stereo not given)	-7.4	61.6*	-4.2	15.1	-10.5	18.5	23.9	-35.5
O=C(c1ccc(Cl)cc1)c1ccc(OCC(=O)N2CCOCC2)cc1	10.1	68.9*	-15.3	-4.5	-18.4	15.3	20.9	-36.5
Cc1ccccc1-n1nc2c(c1NC(=O)CC(C)C)CS(=O)C2 (stereo not given)	8.6	4.3	6.1	3.8	-12.7	x	x	x
CC(C)CN1C(=O)C(=O)N(CC(=O)c2ccc3c(c2)CCCC3)C1=O	14.5	0.3	-9.6	-2.4	9.6	x	x	x
CCC(=O)N1CCc2cc(Br)cc(S(=O)(=O)N3CCC(C(=O)NC(C)(C)C)CC3)c21	0.7	54.4	17.6	10.2	19.8	5.4	18.6	-39.4
Cc1cccc(/C=N/NC(=O)c2cc(Br)ccc2O)n1	5.0	-1.4	9.1	-14.0	-18.8	x	x	x
Clc1ccc(-c2nnc(CSc3nnc(-c4cccs4)n3Cc3ccccc3)o2)cc1	7.1	67.9*	29.9	75.6	-12.7	66.4*	31.7*	9.9
CCOC(=O)c1c(N)sc(C(O)(C(F)(F)F)C(F)(F)F)c1-c1ccc(F)cc1	-2.5	53.4	-19.8	9.2	-12.3	6.2	4.8	-56.3
O=C(NCCCN1CCOCC1)c1ccc(S(=O)(=O)Nc2ccccc2F)cc1	-1.5	89.6*	-8.3	16.6	-10.1	13.5	1.9	-19.9
O=C(CNC(=S)N(Cc1ccc(F)cc1)C1CCCCC1)NC1CC1	-17.8	59.3*	-5.4	24.5	-8.0	19.7	2.5	0.2
Oc1ccc(-c2nc3ccc4ccccc4c3c3c2CCC3)cc1O	8.2	56.0*	-46.0	-41.9	-49.7	11.5	19.8	-26.5
SMILES	Mdm2-MdmX inh	Gli-Sufu block	Jurkat NFkB inh	Shn3 3UTR inh	697 NFkB inh	Gli-Sufu confirm	Gli cytotox	Wnt3a counter
O=C(Nc1cccnc1)c1cccc(S(=O)(=O)N2CCc3ccccc32)c1	7.2	2.4	16.8	24.0	-31.0	x	x	x
CCOCCCNC(=O)c1cc2sc(Cl)cc2n1CC	11.4	59.3*	-15.0	-1.9	-13.4	20.5	12.1	-47.5
O=C(NCCCCCCNC(=O)OCc1ccccc1)OCc1ccccc1	x	10.3	x	-7.7	x	x	x	x
CCOc1ccc2ccccc2c1C1NC(=O)NC(C)=C1C(=O)OCCOC (stereo not given)	4.7	-7.3	6.6	10.5	-18.8	x	x	x
CCS(=O)(=O)Nc1cccc(-c2ccc3nnc(C)n3n2)c1	39.3	x	-10.2	x	0.6	x	x	x
FC(F)Sc1ccc(NC(=S)NCc2ccccc2)cc1	-18.2	-3.2	-0.8	3.4	1.2	x	x	x
CCn1cc(CN2CCC(C(=O)Nc3ccc(Oc4ccccc4)nc3)CC2)cn1	-2.1	19.5	7.1	-1.3	8.7	x	x	x
CC(=O)Nc1ccc(C(=O)OCC(=O)/C(C#N)=C(\C)N)cc1	1.0	-6.4	-9.2	-3.0	-66.1	x	x	x
COc1ccc(CNC(=O)CN2CCC(NC(=O)c3cccc(OC)c3)CC2)cc1	x	-0.6	x	14.9	x	x	x	x
CCn1c(SCC(=O)Nc2nc3ccc(OC)cc3s2)nc2c1c(=O)n(C)c(=O)n2C	21.9	16.8	3.3	72.5	-6.7	x	x	x
O=C(O)CSC1CC(=O)N(c2ccc(Br)cc2)C1=O (stereo not given)	3.2	x	-19.4	-65.1	-46.2	x	x	x
CCc1ccc2c(c1)CCCN2C(=O)c1ccccc1C(=O)O	2.8	50.8	1.7	87.6*	-2.4	26.6	1.4	-59.6
Cc1onc(-c2ccccc2Cl)c1C(=O)OCC(=O)N1CCN(c2ccccc2)CC1	19.5	8.3	-2.9	5.7	6.9	x	x	x
CC(=O)c1sc2nc(-c3cccs3)ccc2c1N	-6.9	-15.9	-9.9	-51.8	0.4	x	x	x
CC1(C)Cc2c(sc3nc(-c4ccccc4)n(N)c(=O)c23)CO1	23.8	74.0*	-15.3	-2.5	-14.6	5.8	-6.9	-73.7
CC(C)C(NC(=O)/C=C/c1cccc([N+](=O)[O-])c1)C(C)C	0.6	4.2	-0.9	8.2	17.1	x	x	x
